A selection follows.
aSyn UTR act: Activators via SNCA 5'UTR binding, MLPCN. alpha-synuclein 5'UTR reporter, activators screen. activity score, % (tested at 7.5 µM), hits read low. 300,000 compounds, 7.1% hits; in the data active means activity score below about -60%
Active calls of the source: *.

Results for Nc1ccc(-c2nc3ccccc3s2)cn1 ?
aSyn UTR act: -109.6*

Results for Clc1nc2sccn2c1/C=N/n1cnc2ccccc21 ?
aSyn UTR act: -147.6*

Results for CSc1ccc(NC(=O)NCc2ccccc2)cc1 ?
aSyn UTR act: -151.9*

Results for Fc1ccc2nc(N3CCOCC3)sc2c1 ?
aSyn UTR act: -131.3*

Results for Cc1cc(N/N=C/c2ccc3c(c2)OCO3)nc2ccccc12 ?
aSyn UTR act: -180.0*

How did O=C1N=C(N2CCCCC2)SC1=C1CCCC1 do in these assays?
aSyn UTR act: -81.1*

What do the screens show for `Cc1ccc(OCCCn2c(CO)nc3ccccc32)cc1`?
aSyn UTR act: -62.1*

How did COc1c(OC(C)=O)ccc(/C=C/c2ccc3ccccc3n2)c1[N+](=O)[O-] do in these assays?
aSyn UTR act: -208.7*

Results for O=C(Nc1nc2ccccc2s1)c1c(F)cccc1Cl ?
aSyn UTR act: -86.2*

What do the screens show for `Cc1ccccc1OCc1nc2ccccc2c(=O)n1/N=C/c1ccco1`?
aSyn UTR act: -66.4*

How did CN(C)CCN(C(=O)c1ccc2ccccc2c1)c1nc2cc3c(cc2s1)OCCO3 do in these assays?
aSyn UTR act: -74.5*

How did O=C(O)/C(=C\C(=O)c1ccccc1)Nc1ccccc1 do in these assays?
aSyn UTR act: -90.5*

How did N#CCSc1nc(-c2ccccc2)cs1 do in these assays?
aSyn UTR act: -75.4*

What do the screens show for `O=[N+]([O-])c1cnc(Nc2ccc(Cl)cn2)c([N+](=O)[O-])c1`?
aSyn UTR act: -128.9*

What do the screens show for `Nc1ccc(-c2nc3ccc(C(=O)O)cc3s2)cc1`?
aSyn UTR act: 95.4

What do the screens show for `CCOC(=O)c1c(C)nc2sc(C(=O)Nc3ccc(C(C)=O)cc3)c(N)c2c1-c1ccc(OC)cc1`?
aSyn UTR act: -90.3*

What do the screens show for `Cc1cc(N)n2ncc(-c3ccccc3)c2n1`?
aSyn UTR act: -148.5*

What do the screens show for `Cc1cc(NC(=O)Nc2ccccc2Cl)no1`?
aSyn UTR act: -73.9*

Results for CCC(C)[C@H](NC(=O)[C@@H]1Cc2ccccc2CN1)C(=O)Nc1ccc2c(c1)OCO2 (stereo partly drawn) ?
aSyn UTR act: -100.9*

Results for C(=C\c1nccc2c1[nH]c1ccccc12)/c1ccccc1 ?
aSyn UTR act: -84.4*

What do the screens show for `CC(=O)N(Cc1ccc(F)cc1)C1=C(NCc2ccccc2)C(=O)c2ccccc2C1=O`?
aSyn UTR act: 91.7

Results for COC(=O)CN1C(=O)S/C(=C/c2ccc(N3CCCCC3)o2)C1=O ?
aSyn UTR act: -88.6*

What do the screens show for `Cc1ccc(Cn2nc(C)cc2C(=O)Nc2ccccc2Cl)cc1`?
aSyn UTR act: -151.5*

Results for Cc1cc(C)n2nc(C(=O)Nc3nccs3)nc2n1 ?
aSyn UTR act: -111.5*

What do the screens show for `CCN1/C(=C/C=C/c2oc3ccc(-c4ccccc4)cc3[n+]2CC)Oc2ccc(-c3ccccc3)cc21`?
aSyn UTR act: 140.4

How did CC1Cc2ccccc2N1C(=O)c1ccc(Br)o1 (stereo not drawn) do in these assays?
aSyn UTR act: -128.6*

What do the screens show for `N/C(=N\OC(=O)c1ccccc1Br)c1ccc([N+](=O)[O-])cc1`?
aSyn UTR act: -103.4*

What do the screens show for `Cc1cccn2c(=O)c3cc(C(=O)N4COCC4(C)C)sc3nc12`?
aSyn UTR act: -97.4*

Results for O=C(NC1CCCC1)c1n[nH]c2ccccc12 ?
aSyn UTR act: -85.7*

How did CSc1nc2sc(-c3ccccc3)cc2c(=O)n1N do in these assays?
aSyn UTR act: -74.2*

Results for COc1ccc(/C=C/C(=O)Nc2cc(C)on2)cc1 ?
aSyn UTR act: -216.3*

What do the screens show for `Cc1cc(-c2nc3cccnc3s2)ccc1NS(=O)(=O)c1cccs1`?
aSyn UTR act: -167.5*

Results for COc1ccc(Cc2nc(-c3cccc(C)c3)no2)cc1 ?
aSyn UTR act: -102.3*

Results for CC1(C)Cc2nc3oc4c(=S)nc[nH]c4c3cc2CO1 ?
aSyn UTR act: -64.4*

What do the screens show for `CCOc1ccc(C2=Nn3c(nnc3-c3ccccc3OC)SC2)cc1`?
aSyn UTR act: 108.9

How did COc1cc2c(C)nc3c(cnn3-c3ccccc3)c2cc1OC do in these assays?
aSyn UTR act: -240.5*

How did CCC(=O)Nc1ccc(C(=O)Nc2cccc(C)n2)cc1 do in these assays?
aSyn UTR act: -168.9*

Results for CCOc1ccc(-c2cc(C(=O)NCCCn3ccnc3)c3cc(Br)ccc3n2)cc1 ?
aSyn UTR act: 60.3

How did CCC1(c2ccc(F)cc2)NC(=O)N(CC(=O)Nc2ccc(-c3nc4ccc(C)cc4s3)cc2)C1=O (stereo not drawn) do in these assays?
aSyn UTR act: -201.5*

What do the screens show for `BrC(=C\c1ccccc1)/C=N/Nc1nc2ccccc2[nH]1`?
aSyn UTR act: -158.4*

Results for CNC(=O)c1cccnc1Nc1cccc(C(F)(F)F)c1 ?
aSyn UTR act: -148.1*

What do the screens show for `C/C(=N\OCc1ccc(C#N)cc1)c1ccccc1`?
aSyn UTR act: -119.8*

How did CN(C(=O)c1ccc2c(c1)OCO2)C1CCCCC1 do in these assays?
aSyn UTR act: -82.0*

Results for Nc1c(-c2ccc(Cl)cc2)cnn1-c1ccccc1 ?
aSyn UTR act: -180.5*

Results for COc1ccc(CNC(=O)c2noc3c2CCCC3)cc1 ?
aSyn UTR act: -102.7*

Results for O=C(CN1C(=O)c2ccccc2S1(=O)=O)c1ccccc1Cl ?
aSyn UTR act: 100.6

What do the screens show for `CC(=O)N(C)c1ccc(NC(=O)Nc2ccc(C)cc2)cc1`?
aSyn UTR act: -75.6*

What do the screens show for `Cc1ccc(C)c(OCC(=O)Nc2cccc(C(=O)O)c2)c1C`?
aSyn UTR act: -110.2*

Results for c1ccc(OCCSc2nnnn2C2CCCCC2)cc1 ?
aSyn UTR act: -121.7*

What do the screens show for `COc1ccc(NC(=O)C#Cc2ccccc2)cc1OC`?
aSyn UTR act: -212.3*

How did Cc1cc(N2CCOCC2)nc2ccc(NC(=O)CCC(=O)N3CCN(c4ccc(F)cc4)CC3)cc12 do in these assays?
aSyn UTR act: -72.1*

What do the screens show for `Cc1ccc(N=Cc2cc(C)n(C3CCCC3)c2C)cc1`?
aSyn UTR act: -155.0*

What do the screens show for `Cc1cc(=O)[nH]c2n[nH]c(-c3ccccc3)c12`?
aSyn UTR act: -63.4*

How did CC(C)c1ccc2[nH]c(O)c(N=NC(=O)c3cccc(S(=O)(=O)Nc4ccc(Cl)cc4)c3)c2c1 do in these assays?
aSyn UTR act: 79.4

Results for Cc1ccc(CSCC(=O)Nc2ccccc2F)cc1 ?
aSyn UTR act: -81.3*

Results for N=C1C(c2nc3ccccc3[nH]2)=C(O)CN1c1ccc(F)cc1 ?
aSyn UTR act: -65.0*

What do the screens show for `Cc1occc1C(=O)N/N=C/c1ccccc1[N+](=O)[O-]`?
aSyn UTR act: -121.0*

How did COc1ccc(-c2nnc3sc(C4CCCCC4)nn23)cc1OC do in these assays?
aSyn UTR act: 65.3

How did O=C(Nc1ccccc1F)c1ccc(-c2cccc([N+](=O)[O-])c2)o1 do in these assays?
aSyn UTR act: -141.0*

How did COc1ccc2[nH]cc(/C=C/C(=O)c3ccccc3)c2c1 do in these assays?
aSyn UTR act: -245.4*

How did COc1cc(/C=N/NC(N)=S)cc(Br)c1OCc1ccccc1F do in these assays?
aSyn UTR act: -74.0*

How did CCC(=O)Oc1ccc(NC(=O)CSCc2ccccc2)cc1 do in these assays?
aSyn UTR act: -105.8*

How did CN(C)c1ccc(/C=C/c2nc3ccccc3s2)cc1 do in these assays?
aSyn UTR act: 81.1

Assay outcomes as filed in PubChem.
